Consider 40 compounds from PubChem BioAssay (EPA / NIEHS).

As usually defined, the AC50 is the midpoint of the concentration-response curve, whichever way the signal moves.

“And” between values parts separate entries of the source, which are not always exact repeats. Identical values can stand only once. Records with an inconclusive call do not appear. The source made the active and inactive calls. The calls were made as follows: active = hit-call score of the fitted dose curve at least 0.9, where 1 is the maximum; inconclusive = response in the unintended direction; inactive = score below 0.9.

The assay deals with human Tyrosine Protein Kinase Receptor Tie-2 (Tie2), TEK (gene 7010) (UniProt Q02763). Nature of the assay: NVS_ENZ_hTie2: NovaScreen (NVS) Enzymatic Assay for human Tyrosine Protein Kinase Receptor Tie-2 (Tie2) (AID 2283225). Here is the method: NVS_ENZ_hTie2 is a biochemical, single-readout assay that uses extracted gene-proteins in a cell-free assay. Measurements were taken 1 hour after chemical dosing in a 384-well plate.NVS_ENZ_hTie2 is one of one assay component(s) measured or calculated from the NVS_ENZ_hTie2 assay. It is designed to make measurements of enzyme activity, a form of enzyme reporter, as detected with fluorescence intensity signals by Fluorescence and electrophoretic mobility shift technology.Data from the assay component NVS_ENZ_hTie2 was analyzed into 1 assay endpoint. This assay endpoint, NVS_ENZ_hTie2, was analyzed in the positive analysis fitting direction relative to DMSO as the negative control and baseline of activity. Using a type of enzyme reporter, loss-of-signal activity can be used to understand changes in the enzymatic activity as they relate to the gene TEK. Furthermore, this assay endpoint can be referred to as a primary readout, because this assay has produced multiple assay endpoints where this one serves a enzymatic activity function. To generalize the intended target to other relatable targets, this assay endpoint is annotated to the kinase intended target family, where the subfamily is receptor tyrosine kinase.
Sequence of human Tyrosine Protein Kinase Receptor Tie-2 (Tie2), TEK (gene 7010) (Q02763 whole entry, looked up): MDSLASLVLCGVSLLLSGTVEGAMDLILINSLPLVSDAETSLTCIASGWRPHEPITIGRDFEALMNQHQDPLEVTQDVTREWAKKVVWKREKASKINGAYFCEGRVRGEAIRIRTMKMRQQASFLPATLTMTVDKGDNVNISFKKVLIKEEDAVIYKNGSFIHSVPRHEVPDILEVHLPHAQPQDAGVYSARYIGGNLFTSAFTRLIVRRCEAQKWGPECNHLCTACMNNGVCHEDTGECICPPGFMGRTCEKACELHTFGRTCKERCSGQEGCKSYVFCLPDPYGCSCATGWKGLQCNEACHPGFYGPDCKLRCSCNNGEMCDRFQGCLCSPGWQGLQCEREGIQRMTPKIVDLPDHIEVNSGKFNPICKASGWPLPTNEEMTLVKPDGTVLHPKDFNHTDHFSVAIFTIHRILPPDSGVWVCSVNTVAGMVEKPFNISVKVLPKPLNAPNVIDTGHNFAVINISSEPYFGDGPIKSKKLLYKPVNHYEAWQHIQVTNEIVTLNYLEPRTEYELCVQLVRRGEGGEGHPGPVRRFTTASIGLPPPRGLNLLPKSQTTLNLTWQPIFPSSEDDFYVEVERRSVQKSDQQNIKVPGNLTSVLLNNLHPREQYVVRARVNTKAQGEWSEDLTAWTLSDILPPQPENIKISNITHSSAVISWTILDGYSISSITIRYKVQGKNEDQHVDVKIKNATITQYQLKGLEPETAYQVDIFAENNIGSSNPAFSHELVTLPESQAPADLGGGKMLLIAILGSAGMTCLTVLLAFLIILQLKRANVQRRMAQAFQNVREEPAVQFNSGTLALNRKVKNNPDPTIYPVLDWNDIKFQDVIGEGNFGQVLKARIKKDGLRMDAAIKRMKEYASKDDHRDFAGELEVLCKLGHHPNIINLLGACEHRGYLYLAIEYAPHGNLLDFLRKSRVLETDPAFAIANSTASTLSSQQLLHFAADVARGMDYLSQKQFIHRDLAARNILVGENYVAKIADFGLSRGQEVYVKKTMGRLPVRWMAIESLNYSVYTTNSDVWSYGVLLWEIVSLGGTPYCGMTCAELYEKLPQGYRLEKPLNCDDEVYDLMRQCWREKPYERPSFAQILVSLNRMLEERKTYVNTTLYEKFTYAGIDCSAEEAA
Binding assays used specific radioligands (tritiated, iodinated) with non-radioactive competitive displacement ligands in agonist or antagonist protocols (as indicated) and various reference compounds and inhibitors to titrate specific binding to receptors and transporters. Most enzyme assays (CYPs, kinases, phosphatases, proteases, HDACs) used recombinant protein and specific substrates (fluorescence mostly, some colorimetric and radioactive) and inhibitors, followed by a biochemical separation of substrate and product. All assays for the biochemical HTS were initially run in duplicate at a single concentration (10 uM for CYP450 assays and 25 uM for all others). Assay-chemical combinations meeting a pre-defined threshold (e.g., 30% inhibition and other criteria defined below) were then run in singleton concentration-response format with maximum concentration of 20 uM for CYPs and 50 uM for all others. Each assay was run with positive and negative controls, and concurrent controls on every plate. The follow-up (secondary) screen tested active chemical-pairs in concentration series, as well as a few additional assays not tested in the primary screen, some selected negative inactives, and several cases re-run in the concentration series for confirmatory purposes.
In the case of `CC(C)(c1ccc(O)cc1)c1ccc(O)cc1`, the call was inactive. As for `COc1ccc2sc(C(=O)Nc3nnn[nH]3)c(OC(C)C)c2c1`, the result was inactive. As for `CCCCCCCCCCCCc1ccccc1S(=O)(=O)O`, the half-maximal activity concentration (AC50) is 9.14 µM (active). For the compound `C[C@]12C=CC(=O)C=C1CC[C@H]1[C@@H]3C[C@@H](O)[C@](O)(C(=O)CO)[C@@]3(C)C[C@H](O)[C@@]12F`, the compound was classed as inactive. Still for that read-out and setting: for `CC(C)c1cccc(C(C)C)c1N1C(=O)c2ccc(O)cc2C1=O` the value was “inactive”; for `O=C(O)c1ccc2c(c1)nc(C(=O)NC1CCN(C3CC3)CC1)n2Cc1cc(-c2ccc(Cl)s2)on1`, “inactive”. For the compound `O=c1[nH]cnc2c1ncn2[C@H]1CC[C@@H](CO)O1`, the outcome was inactive. For the compound `CC[C@H](C)C(=O)O[C@H]1C[C@@H](C)C=C2C=C[C@H](C)[C@H](CC[C@@H]3C[C@@H](O)CC(=O)O3)[C@H]21`, the compound was classed as inactive. On the same count and under the same terms, to `CC(C)c1ccc(C(=O)N=C(N)N)cc1S(C)(=O)=O` belongs “inactive”; to `COc1ccc(OC(F)(F)F)cc1CN[C@H]1CCCN[C@H]1c1ccccc1`, “inactive”. The same measure, in the same setting: for `CCCCC(CC)COC(=O)CCCCC(=O)OCc1ccccc1` (stereo not given) the value was “inactive”; for `CCCC(CCC)C(=O)O`, “inactive”. On the same count and under the same terms, for `NCCO` the value was “inactive”; for `Cc1[nH]nc2c1N=C(c1ccccc1Cl)c1cc([N+](=O)[O-])ccc1N2`, “inactive”. Consider `FC(F)(F)C(F)(F)C(F)(F)C(F)(F)C(F)(F)C(F)(F)CCI`, for which the compound was classed as inactive. Still for that read-out and setting: for `CCOC(=O)C(C)(C)Oc1ccc(Cl)cc1` the value was “inactive”; for `O=C(O)Cc1cc(I)c(Oc2cc(I)c(O)c(I)c2)c(I)c1`, “inactive”. Same read-out and setting: for `Cc1ccc(N)cc1O` the value was “inactive”. Take `O=C(c1ccc(OCCN2CCCCC2)cc1)c1c(-c2ccc(O)cc2)sc2cc(O)ccc12`: the AC50 was 31 µM (active). As to `Cc1ncc([C@@H](CCCCCCc2ccc3c(n2)NCCC3)CC(=O)O)cn1`, the compound was called inactive. On to `O=C(O)c1cc(N=Nc2ccc(S(=O)(=O)Nc3ccccn3)cc2)ccc1O`, for which the result was inactive. Consider `CN(C)C(=O)NC1(c2ccccc2)CCN(CC[C@@]2(c3ccc(F)c(F)c3)CN(C(=O)c3ccccc3)CCO2)CC1`, for which the call was inactive. On the same count and under the same terms, to `CCc1c(C(=O)NN2CCCCC2)nn(-c2ccc(Cl)cc2Cl)c1-c1ccc(Br)cc1` belongs “inactive”; to `CC(CO)OC(C)CO` (stereo not given) (tested in a mixture with another compound), “inactive”. On the same count and under the same terms, to `Cc1ccc2ncccc2c1` belongs “inactive”; to `O=C(Oc1ccccc1)c1cccc(C(=O)Oc2ccccc2)c1`, “inactive”. Take `O=[N+]([O-])c1ccc(Cl)cc1`: the call was inactive. As for `S=C(S)NCCNC(=S)S.[Mn+2].[S-]C([S-])=NCCN=C([S-])[S-].[Zn+2]`, the concentration at half-maximal activity (AC50) was 9.01 µM (active) and 2.11 µM (active) and 12.8 µM (active). For the compound `Nc1cccc2c(N)cccc12`, the compound was classed as inactive. In the case of `CCN(CC)CCNc1ccc(CNC=O)c2sc3ccc(OC)cc3c(=O)c12`, the call was inactive.

For `O=C(NO)C1(NS(=O)(=O)c2ccc(Oc3ccc(F)cc3)cc2)CCOCC1`, the compound was classed as inactive.

With `CCCCCCCC(=O)O`, the call was inactive. On to `NC(=NCCCCCCN=C(N)/N=C(\N)Nc1ccc(Cl)cc1)/N=C(\N)Nc1ccc(Cl)cc1`, for which the result was inactive. On the same count and under the same terms, for `COCC(C)OCC(C)O` (stereo not given) the value was “inactive”; for `COc1ccc(/C=C/S(=O)(=O)NC(=O)c2ccc(C)cc2Cl)cc1`, “inactive”.

Consider `CCC(O)=C1C(=O)CC(C(=O)O)CC1=O` (stereo not given), for which the compound was called inactive. As to `[O-]n1ccccc1=S.[O-]n1ccccc1=S.[Zn+2]`, the outcome was inactive.

`S=C([S-])NCCNC(=S)[S-].[Mn+2]`: the half-maximal activity concentration (AC50) was 12.9 µM (active).

As for `CCCCOC(=O)CCCCC(=O)OCCCC`, the outcome was inactive. For `Cc1nc(-c2ccc3c(c2)CCN(CCC2CCC(NC(=O)/C=C/c4ccc(F)cc4)CC2)CC3)no1` (stereo not given), the AC50 is 16.2 µM (active).
